“And” between values parts separate entries of the source, which are not always exact repeats. Equal values may be shown once. About 2,000 (36%) of roughly 5,500 compounds were called active. About 18% were inconclusive and are not listed. No stated cut-off is given here; in the data, active means normalized growth mostly below about 0.91 (no sharp cut-off); inconclusive means no clear call, values can overlap the other calls; inactive means mostly above about 0.92. The list shows a part of the results.
Assay: chemical genetic growth profiling, strain panel (AID 1159580);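 further: tested at 20 µM; growth read once vehicle control cultures reached saturation at 30 °C; 1 = growth at the plate median or of vehicle wells; lower values mean less growth of the strain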
Details: S. cerevisiae deletion strains, growth OD

Measured: normalized growth

COC(=O)C1=C(C)NC(C)=C(C(=O)OCCN(C)Cc2ccccc2)C1c1cccc([N+](=O)[O-])c1 (stereo not given)
inactive: locus YAL013W, strain DEP1, hits give low values 1 | locus YAL021C, strain ccr4, hits give low values 0.98 | locus YAL026C, strain drs2, hits give low values 0.979 | locus YAL030W, strain snc1, hits give low values 1.01 | locus YAL040C, strain CLN3, hits give low values 1.02 | locus YBL061C, strain skt5, hits give low values 0.984 | locus YBR009C, strain hhf1, hits give low values 0.984 | locus YBR021W, strain FUR4, hits give low values 0.935 | locus YBR023C, strain chs3, hits give low values 0.989 | locus YBR171W, strain sec66, hits give low values 0.986 | locus YBR229C, strain ROT2, hits give low values 0.952 | locus YBR231C, strain swc5, hits give low values 0.978 | locus YBR279W, strain paf1, hits give low values 0.975 | locus YCL011C, strain gbp2, hits give low values 0.969 | locus YCL016C, strain dcc1, hits give low values 0.982 | locus YCL029C, strain bik1, hits give low values 0.981 | locus YCL061C, strain MRC1 (second series), hits give low values 0.972 | locus YCL069W, strain vba3, hits give low values 1 | locus YCR088W, strain abp1, hits give low values 0.984 | locus YDL005C, strain med2, hits give low values 0.986 | locus YDL035C, strain GPR1, hits give low values 0.983 | locus YDL040C, strain nat1, hits give low values 0.973 | locus YDL074C, strain BRE1, hits give low values 0.917 | locus YDL101C, strain DUN1, hits give low values 0.979 | locus YDL134C, strain PPH21, hits give low values 0.976 | locus YDL185W, strain tfp1, hits give low values 0.977 | locus YDL192W, strain arf1, hits give low values 0.992 | locus YDR001C, strain nth1, hits give low values 0.974 | locus YDR069C, strain doa4, hits give low values 0.977 | locus YDR101C, strain arx1, hits give low values 0.986 | locus YDR137W, strain rgp1, hits give low values 1.02 | locus YDR150W, strain NUM1, hits give low values 0.977 and 0.972 | locus YDR159W, strain sac3, hits give low values 0.93 | locus YDR162C, strain NBP2, hits give low values 1 | locus YDR195W, strain ref2 0.96 | locus YDR297W, strain sur2, hits give low values 0.972 | locus YDR318W, strain mcm21, hits give low values 0.944 | locus YDR334W, strain swr1, hits give low values 0.925 | locus YDR335W, strain msn5, hits give low values 0.986 | locus YDR363W, strain ESC2, hits give low values 1.03 | locus YDR388W, hits give low values 0.993 | locus YDR392W, strain spt3, hits give low values 0.968 | locus YDR502C, strain sam2, hits give low values 0.981 | locus YEL003W, strain gim4, hits give low values 0.996 | locus YEL037C, strain rad23, hits give low values 0.981 | locus YEL061C, strain CIN8 (second series), hits give low values 0.99 | locus YEL061C, strain CIN8, hits give low values 0.994 | locus YER002W, strain NOP16, hits give low values 1.01 | locus YER015W, strain faa2, hits give low values 0.988 | locus YER016W, strain bim1, hits give low values 0.983 | locus YER110C, hits give low values 0.976 | locus YER111C, strain swi4, hits give low values 0.989 | locus YER155C, strain BEM2 (second series), hits give low values 0.968 | locus YER155C, strain BEM2, hits give low values 0.99 | locus YER167W, strain BCK2, hits give low values 0.994 | locus YFR010W, strain ubp6, hits give low values 0.978 | locus YGL078C, strain dbp3, hits give low values 0.979 | locus YGL086W, strain mad1, hits give low values 0.986 | locus YGL167C, strain pmr1, hits give low values 1.05 | locus YGL173C, strain kem1, hits give low values 0.982 | locus YGL227W, strain vid30, hits give low values 0.989 | locus YGL240W, strain doc1, hits give low values 0.97 | locus YGL248W, strain PDE1, hits give low values 0.991 | locus YGL253W, strain hxk2, hits give low values 0.988 | locus YGR078C, strain PAC10, hits give low values 0.955 | locus YGR135W, strain pre9, hits give low values 0.972 | locus YGR229C, strain SMI1, hits give low values 0.982 | locus YGR252W, strain gcn5, hits give low values 0.902 | locus YHR013C, strain ard1, hits give low values 0.978 | locus YHR027C, strain rpn1, hits give low values 0.983 | locus YHR030C, strain SLT2, hits give low values 0.987 and 0.976 | locus YHR079C, strain IRE1 (second series), hits give low values 0.982 | locus YHR079C, strain IRE1, hits give low values 0.949 | locus YHR094C, strain hxt1, hits give low values 0.988 | locus YHR129C, strain ARP1, hits give low values 0.994 | locus YHR142W, strain chs7, hits give low values 1.02 | locus YHR200W, strain rpn10, hits give low values 0.989 | locus YIL066C, strain RNR3, hits give low values 0.973 | locus YIL073C, strain SPO22, hits give low values 1.12 | locus YIL125W, strain kgd1, hits give low values 0.99 | locus YIR030C, strain dcg1, hits give low values 0.979 | locus YJL092W, strain hpr5, hits give low values 0.996 | locus YJL095W, strain BCK1 (second series), hits give low values 0.983 | locus YJL095W, strain BCK1, hits give low values 0.988 and 0.979 | locus YJL115W, strain asf1, hits give low values 0.989 | locus YJL129C, strain trk1, hits give low values 0.959 | locus YJL134W, strain LCB3, hits give low values 0.987 | locus YJL154C, strain vps35, hits give low values 0.971 | locus YJL164C, strain tpk1, hits give low values 0.998 | locus YJL166W, strain qcr8, hits give low values 0.993 | locus YJL168C, strain set2, hits give low values 1 | locus YJL187C, strain SWE1 (second series), hits give low values 0.973 | locus YJL187C, strain SWE1, hits give low values 0.993 | locus YJR043C, strain POL32, hits give low values 0.997 | locus YJR066W, strain TOR1, hits give low values 0.917

— PubChem BioAssay AID1159580 (chemical genetic matrix, 2015)
